Compound activity as filed in PubChem.
hcDAF12 agonist: activates DAF-12 receptor from parasite H. contortus; activation, % at 6.8 µM; AID 652067; actives 1.4% (n = 370,000); HEK293 hcDAF-12 lit1-tk-luc reporter, luminescence; 0% DMSO, 100% Δ7-dafachronic acid;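 active means activation above the mean of all tested compounds plus 3 SD, cut at about 5.5% in these data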
ssDAF-12 act: activators of S. stercoralis DAF-12 nuclear receptor; HEK293 ssDAF-12/GRIP1 lit1-tk-luc reporter, luminescence; % of 3 µM dafachronic acid response; activation, % at 6.8 µM; actives 1% (n = 370,000);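 active means activation above the mean over all tested compounds plus 3 SD, cut at about 0.9% in these data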
DAX1 inh-1: blocks DAX1 repression of SF-1 activated StAR promoter | HEK293T StAR-luciferase reporter, SF-1/DAX-1 repression relief | inhibition, % at 6.8 µM | actives 1.1% (n = 370,000);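 active means inhibition above the mean over all tested compounds plus 3 SD, cut at about 3.6% in these data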;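 further: higher inhibition means more luminescence from relief of DAX-1 repression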
hgDAF12 agonist: hgDAF-12 agonism, primary luciferase screen | actives 1.8% (n = 370,000) | HEK293 GAL4-hgDAF12 UAS-luciferase reporter, agonist luminescence; normalized to butyrate control | activation, % at 6.8 µM;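 active means activation above a cutoff set at the mean of all screened compounds plus 3 SD, cut at about 10% in these data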
DAX1 inh-2: inhibitors of human orphan nuclear receptor DAX1 (NR0B1) | P51843 | HEK293 Gal4-DAX1 luciferase reporter, luminescence | inhibition, % at 6.75 µM | actives 0.99% (n = 340,000) | AID 504766;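 active means inhibition above the mean over all tested compounds plus 3 SD, cut at about 4.2% in these data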;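 further: inhibition shows as a rise in luminescence from relieved DAX1 repression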
Target sequence (P51843 207-470 limits assumed): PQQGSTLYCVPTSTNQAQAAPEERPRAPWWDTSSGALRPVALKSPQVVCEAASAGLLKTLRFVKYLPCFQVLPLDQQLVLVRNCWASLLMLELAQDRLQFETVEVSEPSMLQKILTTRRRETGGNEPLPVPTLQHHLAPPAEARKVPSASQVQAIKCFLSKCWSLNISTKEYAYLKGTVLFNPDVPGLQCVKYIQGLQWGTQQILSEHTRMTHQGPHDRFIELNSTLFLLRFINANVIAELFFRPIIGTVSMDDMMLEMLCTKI
A number is an active result; n = inactive; x = not tested or not shown. Shown are actives, neighbours in structure and some others; about 4.1% of the full set was active somewhere.

SMILES	hcDAF12 agonist	ssDAF-12 act	DAX1 inh-1	hgDAF12 agonist	DAX1 inh-2
O=C(Nc1ccc2nccnc2c1)Nc1ccccc1Cl	n	n	n	11	n
Cn1c2ccccc2c2cc(C(=O)NNC(=O)CCl)sc21	6.2	n	n	n	n
COc1ccc(-c2nc3ccccn3c2CN2CCN(c3ccccc3F)CC2)cc1	n	n	n	n	4.4
O=C(NCCc1c[nH]c2ccccc12)OCc1cn(Cc2ccc(F)c(F)c2)nn1	n	n	n	n	x
COC(=O)[C@@H]1N=C(c2ccc(OC)cc2)O[C@]12C(=O)N(Cc1cn(Cc3ccccc3)nn1)c1cccc(Cl)c12	n	n	n	n	x
O=C(CS(=O)(=O)Cc1ccccc1)N1CCc2ccccc21	n	n	n	n	n
Cc1ccc(/C=N/NC(=O)C2(C)CC2(Br)Br)cc1 (centres undefined)	n	2.0	n	n	n
CC(=O)c1cccc(NC(=O)c2ccccc2-c2ccccc2C(=O)O)c1	n	n	n	n	n
Cn1cc(NC(=O)OCc2ccc(Cl)cc2)c(C(F)(F)F)n1	n	n	3.7	n	n
CCNC(=O)O/N=C(\C)c1sc(-c2ccc(Cl)cc2)nc1C	n	n	n	11	n
c1cncc(-c2nnc(-c3cccs3)o2)c1	n	n	n	n	n
O=C(N[C@@H](Cc1ccccc1)C(=O)NCP(=O)(O)OC(Cc1ccccc1)C(=O)O)OCc1ccccc1 (some centres undefined)	n	n	x	n	x
COC(=O)c1cc(=O)n(Cc2ccc(F)cc2)c(=NCc2ccc(F)cc2)s1	n	1.4	n	n	n
COc1cccc(C(=O)Nc2ccncc2)c1OC	n	n	n	n	n
COc1ccc(NC(=O)C(C)N2C(=O)c3ccccc3S2(=O)=O)c(OC)c1 (centres undefined)	n	n	n	n	n
Cc1ccc(C)c(NC(=O)CNS(=O)(=O)c2ccc3[nH]c(=O)oc3c2)c1	n	n	n	n	x
CCc1n[nH]c(=S)n1/N=C/c1ccc(N(C)c2ccccc2)cc1	n	n	n	n	n
Cc1c(/C=N/NC(=O)c2ccc(Br)o2)cnn1C	6.2	n	n	n	x
COc1ccc(C2CC(=O)c3c(O)cc(O)cc3O2)cc1O (centres undefined)	n	n	n	n	4.8
COc1ccccc1CC(=O)NCC(c1ccco1)N1CCCCC1 (centres undefined)	n	n	n	n	4.6
O=C(NCC(=O)N1CCN(C(=O)c2ccco2)CC1)c1ccccc1	n	1.0	n	n	n
CCOc1ccc(C2CC=C(C(=O)O)CN2S(=O)(=O)c2ccc(C)cc2)cc1 (centres undefined)	n	n	n	n	x
Cc1ccc2nsnc2c1NC(=O)c1cccnc1Cl	n	10	n	n	n
CC(C)Oc1c(N2CCOCC2)c(=O)c1=O	n	n	n	n	n
Cc1cc(NC(=O)c2cccs2)ncc1NC(=O)C(C)C	n	n	n	11	n
SMILES	hcDAF12 agonist	ssDAF-12 act	DAX1 inh-1	hgDAF12 agonist	DAX1 inh-2
c1ccc2c(Nc3nnc(-c4ccncc4)s3)cccc2c1	n	n	n	10	n
COc1ccc(C2Nc3ccccc3C(=O)N2NC(C)=O)cc1OC (centres undefined)	n	n	n	n	n
COc1ccc(NC(=O)NC2CCCCCCC2)cc1OC	n	n	4.4	n	n
Cc1csc(NS(=O)(=O)c2cccc([N+](=O)[O-])c2)n1	n	n	n	n	6.1
O=C(Nc1nc2ccc(Cl)cc2s1)[C@@H]1CCCN1C(=O)c1cccs1	5.7	n	n	n	n
Cc1ccc(C)c(NC(=S)NNC(=O)c2csc3c2CCCC3)c1	n	n	n	n	n
COc1cc(C(=O)NC2CCN(C)CC2)ccc1Nc1ncc2c(n1)N(Cc1ccccc1)CCC(=O)N2C	n	n	n	n	7.8
COc1cccc(CNC(=O)CCNS(=O)(=O)c2cccc3nonc23)c1	n	n	n	n	n
